Measured values: PubChem BioAssay (NCATS)
Records with an inconclusive call do not appear. Activity calls are given as the source filed them. The call rests on the fitted dose curve; in most records, active means well fitted curve in the direction sought with a large enough effect; inconclusive means small, poorly fitted or top-dose-only effect, or another doubt; inactive means no such curve, though single readings can be large; an effect the other way counts as inactive or inconclusive.

Experiments:
[1] = target: Cellular tumor antigen p53 (Homo sapiens) (UniProt P04637); assay: Primary qHTS for small molecule compounds that upregulate eGFP-tagged delta133p53alpha (in N-terminal) cells. (AID 2060322); details: NCI-H358 eGFP-delta133p53alpha fluorescence, 24 h; activation: hits give high values;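 further: series mostly up to about 56 µM; 0% = DMSO vehicle and 100% = reference activator; nearly all actives have a fitted effect of over 75% in size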
Outline: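 NCI-H358 cells pre-induced 24 h with 10 ng/ml doxycycline to express N-terminal eGFP-delta133p53alpha, then dosed 24 h at 37C without doxycycline; fixed, Hoechst-stained, GFP intensity by laser scanning cytometry, normalized to DMSO (0%) and 57.5 uM 5-azacytidine (100%).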

[2] = target: Aldehyde dehydrogenase, mitochondrial (Homo sapiens) (UniProt P05091); assay: qHTS for Inhibitors of the Aldehyde Dehydrogenase Family (ALDH2) Primary screen (AID 2061308);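 further: plate controls were vehicle for no effect and reference inhibitor for full effect; nearly all actives have a fitted effect of over 55% in size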
[3] = target: Retinaldehyde dehydrogenase 3 (Homo sapiens) (UniProt P47895); assay: qHTS for Inhibitors of the Aldehyde Dehydrogenase Family (ALDH1A3) Primary screen (AID 2061315);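 further: plate controls were DMSO vehicle for no effect and reference inhibitor for full effect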

Chain of Cellular tumor antigen p53 (Homo sapiens) (P04637 whole entry, looked up): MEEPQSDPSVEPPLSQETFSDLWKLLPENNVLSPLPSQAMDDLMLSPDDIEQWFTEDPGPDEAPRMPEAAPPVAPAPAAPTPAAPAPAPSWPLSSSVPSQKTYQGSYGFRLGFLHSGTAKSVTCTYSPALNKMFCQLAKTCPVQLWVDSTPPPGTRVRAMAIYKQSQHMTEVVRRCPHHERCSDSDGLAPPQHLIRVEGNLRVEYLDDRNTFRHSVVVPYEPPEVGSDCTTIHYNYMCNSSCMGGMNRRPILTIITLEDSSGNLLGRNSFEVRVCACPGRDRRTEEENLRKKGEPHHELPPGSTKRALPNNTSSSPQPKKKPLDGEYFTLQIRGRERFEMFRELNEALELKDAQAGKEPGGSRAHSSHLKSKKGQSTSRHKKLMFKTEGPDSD

C/C1=C\C[C@]2(C)C(=O)C(O)=C([C@H](C)CO)[C@H]2C/C=C(\C)[C@@H](O)CC/C(C)=C/CC1
inactive: activation [1] -6.11% | Potency [2] | Potency [3]

CC#CCn1c(N2CCCC(N)C2)nc2c1c(=O)n(Cc1nc(C)c3ccccc3n1)c(=O)n2C (centres undefined)
inactive: activation [1] 5.67% | Potency [2] | Potency [3]

CC(=O)O[C@@H]1[C@H](O[C@@H]2O[C@H](CO)[C@@H](O)[C@H](O)[C@H]2O)[C@@H](O[C@@H]2O[C@@H](C)[C@H](O)[C@@H](O[C@@H]3O[C@H](CO)[C@@H](O)[C@H](O)[C@H]3O)[C@H]2O)[C@H](OC(=O)[C@]23CCC(C)(C)C[C@H]2C2=CCC4[C@@]5(C)C[C@H](O)[C@H](O[C@@H]6O[C@H](C(=O)O)[C@@H](O)[C@H](O)[C@H]6O)[C@@](C)(C(=O)O)C5CC[C@@]4(C)[C@]2(C)CC3)O[C@@H]1C (some centres undefined)
inactive: activation [1] 2.29% | activity change, negative = inhibition [2] 6.2% [at 11.2 µM] | activity change, negative = inhibition [3] -6.53% [at 11.2 µM]
